This is an account of results in PubChem BioAssay (EPA / NIEHS).

Activity calls are given as the source filed them. Rule for the calls: active = hit-call score of the fitted dose curve at least 0.9, where 1 is the maximum; inactive = score below 0.9.

Read-out in one test: Interleukin-1 alpha (IL1a), IL1A (gene 3552)
The test can be described thus: BSK_LPS_IL1a: BioMAP Diversity Plus: LPS Assay for Interleukin-1 alpha (IL1a) Biomarker Activity (AID 2283080). As to conditions: primary human HUVEC with PBMC; actives raise or lower the signal. A digest of the protocol:
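ELISA read-out of IL-1 alpha from a human primary vascular co-culture (endothelium plus PBMC) under LPS, sampled 24 hours post-dosing. Activity was fitted in both directions relative to DMSO controls.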
Turning to `Cc1cc(C)nc(Nc2ccccc2)n1`, the result was inactive.

`CC(C)Nc1nc(Cl)nc(NC(C)C)n1`: the outcome was inactive.

`CO/N=C(/C1=NOCCO1)c1ccccc1Oc1ncnc(Oc2ccccc2Cl)c1F`: the outcome was inactive.

Consider `CNC(=O)Oc1cccc2ccccc12`, for which the outcome was inactive.

Take `COC(=O)c1c(C(F)F)nc(C(F)(F)F)c(C2=NCCS2)c1CC(C)C`: the result was inactive.

As to `CC(C)(C)C(=O)C(Oc1ccc(Cl)cc1)n1cncn1` (configuration not stated), the result was inactive.

Take `Clc1nc(Cl)nc(Nc2ccccc2Cl)n1`: the result was inactive.

As to `CCCCOCN(C(=O)CCl)c1c(CC)cccc1CC`, the AC50 was 30.7 µM (active).

Consider `CCOc1nc(F)cc2nc(S(=O)(=O)Nc3c(Cl)cccc3Cl)nn12`, for which the result was inactive.

As to `Cc1c(COC(=O)[C@@H]2[C@H](/C=C(\Cl)C(F)(F)F)C2(C)C)cccc1-c1ccccc1`, the outcome was inactive.

In the case of `Nc1c(Cl)c(Cl)nc(C(=O)O)c1Cl`, the outcome was inactive.

On to `O=C(O)c1c(Cl)ccc2cc(Cl)cnc12`, for which the result was inactive.

Regarding `C=C(C)CN(CC)c1c([N+](=O)[O-])cc(C(F)(F)F)cc1[N+](=O)[O-]`, the result was inactive.

With `CC(C)NC(=O)N1CC(=O)N(c2cc(Cl)cc(Cl)c2)C1=O`, the outcome was inactive.

For `Cc1ccc(N=CN(C)C=Nc2ccc(C)cc2C)c(C)c1`, the AC50 was 30.2 µM (active).

On to `CCOP(=S)(OCC)Oc1nc(Cl)n(C(C)C)n1`, for which the outcome was inactive.

Regarding `Cc1nc(N(C)C)nc(OC(=O)N(C)C)c1C`, the result was inactive.

Turning to `C=CCOC(=O)C(C)(C)OC(=O)c1cc(-n2c(=O)cc(C(F)(F)F)n(C)c2=O)ccc1Cl`, the outcome was inactive.

Turning to `Nc1cnn(-c2ccccc2)c(=O)c1Cl`, the outcome was inactive.

In the case of `CCN(CC)C(=O)C(C)Oc1cccc2ccccc12` (configuration not stated), the result was inactive.

For the compound `Nc1c(Cl)c(F)nc(OCC(=O)O)c1Cl`, the outcome was inactive.

As to `CCOP(=O)(OCC)Oc1nc(Cl)c(Cl)cc1Cl`, the outcome was inactive.

For the compound `CSC(=O)c1c(C(F)F)nc(C(F)(F)F)c(C(=O)SC)c1CC(C)C`, the AC50 is 15.1 µM (active).

With `COP(=O)(OC)O/C(C)=C/C(=O)N(C)C`, the result was inactive.

With `COc1cc(OC)nc(NC(=O)NS(=O)(=O)c2ncccc2OCC(F)(F)F)n1`, the outcome was inactive.

As to `CN=C=S`, the outcome was inactive.

On to `COc1cc(Cl)c(OC)cc1Cl`, for which the outcome was inactive.

Regarding `OC(c1ccc(Cl)cc1)(c1ccc(Cl)cc1)C(Cl)(Cl)Cl`, the AC50 is 27.4 µM (active).

Regarding `COC(=O)N(C(=O)N1CO[C@@]2(C(=O)OC)Cc3cc(Cl)ccc3C2=N1)c1ccc(OC(F)(F)F)cc1`, the outcome was inactive.

Regarding `CC(C)C1(C)N=C(c2ncccc2C(=O)O)NC1=O` (configuration not stated), the result was inactive.

Regarding `CN/C(=N\[N+](=O)[O-])NCc1cnc(Cl)s1`, the result was inactive.

Consider `Cn1c(-c2ccccc2)cc(-c2ccccc2)[n+]1C`, for which the result was inactive.

For the compound `Clc1cccc(C(Cl)(Cl)Cl)n1`, the outcome was inactive.

As for `COC(=O)NS(=O)(=O)c1ccc(N)cc1`, the result was inactive.

As to `Cc1cnc(C2=NC(C)(C(C)C)C(=O)N2)c(C(=O)O)c1` (configuration not stated), the outcome was inactive.

On to `O=C(Nc1ccccc1-c1ccc(Cl)cc1)c1cccnc1Cl`, for which the outcome was inactive.

Read-out in the next test: Monocyte Chemoattractant Protein-1 (MCP1), CCL2 (gene 6347)
Kind of test: BSK_LPS_MCP1: BioMAP Diversity Plus: LPS Assay for Monocyte Chemoattractant Protein-1 (MCP1) Biomarker Activity (AID 2283081).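 For AC50: co-culture stimulated with LPS; secreted MCP-1 protein quantified by ELISA in culture supernatant.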 Conditions: primary human HUVEC with PBMC; actives raise or lower the signal. A digest of the protocol: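 Human endothelial–PBMC co-cultures were dosed with chemical, then LPS-driven MCP-1 levels were quantified by ELISA at 24 h. Activity in either direction was fitted versus DMSO negative control.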
Consider `Cc1cc(C)nc(Nc2ccccc2)n1`, for which the result was inactive.

With `CC(C)Nc1nc(Cl)nc(NC(C)C)n1`, the outcome was inactive.

On to `CO/N=C(/C1=NOCCO1)c1ccccc1Oc1ncnc(Oc2ccccc2Cl)c1F`, for which the AC50 is 22.1 µM (active).

With `CNC(=O)Oc1cccc2ccccc12`, the outcome was inactive.

Turning to `COC(=O)c1c(C(F)F)nc(C(F)(F)F)c(C2=NCCS2)c1CC(C)C`, the result was inactive.

Turning to `CC(C)(C)C(=O)C(Oc1ccc(Cl)cc1)n1cncn1` (configuration not stated), the outcome was inactive.

Turning to `Clc1nc(Cl)nc(Nc2ccccc2Cl)n1`, the outcome was inactive.

As to `CCCCOCN(C(=O)CCl)c1c(CC)cccc1CC`, the AC50 is 31.8 µM (active).

In the case of `CCOc1nc(F)cc2nc(S(=O)(=O)Nc3c(Cl)cccc3Cl)nn12`, the result was inactive.

For the compound `Cc1c(COC(=O)[C@@H]2[C@H](/C=C(\Cl)C(F)(F)F)C2(C)C)cccc1-c1ccccc1`, the result was inactive.

On to `Nc1c(Cl)c(Cl)nc(C(=O)O)c1Cl`, for which the outcome was inactive.

Turning to `O=C(O)c1c(Cl)ccc2cc(Cl)cnc12`, the outcome was inactive.

Consider `C=C(C)CN(CC)c1c([N+](=O)[O-])cc(C(F)(F)F)cc1[N+](=O)[O-]`, for which the result was inactive.

With `CC(C)NC(=O)N1CC(=O)N(c2cc(Cl)cc(Cl)c2)C1=O`, the result was inactive.

Consider `Cc1ccc(N=CN(C)C=Nc2ccc(C)cc2C)c(C)c1`, for which the AC50 was 31.7 µM (active).

As for `CCOP(=S)(OCC)Oc1nc(Cl)n(C(C)C)n1`, the result was inactive.

As to `Cc1nc(N(C)C)nc(OC(=O)N(C)C)c1C`, the outcome was inactive.

Consider `C=CCOC(=O)C(C)(C)OC(=O)c1cc(-n2c(=O)cc(C(F)(F)F)n(C)c2=O)ccc1Cl`, for which the result was inactive.

As to `Nc1cnn(-c2ccccc2)c(=O)c1Cl`, the result was inactive.

As for `CCN(CC)C(=O)C(C)Oc1cccc2ccccc12` (configuration not stated), the outcome was inactive.

With `Nc1c(Cl)c(F)nc(OCC(=O)O)c1Cl`, the outcome was inactive.

As to `CCOP(=O)(OCC)Oc1nc(Cl)c(Cl)cc1Cl`, the outcome was inactive.

With `CSC(=O)c1c(C(F)F)nc(C(F)(F)F)c(C(=O)SC)c1CC(C)C`, the outcome was inactive.

Turning to `COP(=O)(OC)O/C(C)=C/C(=O)N(C)C`, the outcome was inactive.

Consider `COc1cc(OC)nc(NC(=O)NS(=O)(=O)c2ncccc2OCC(F)(F)F)n1`, for which the outcome was inactive.

Consider `CN=C=S`, for which the outcome was inactive.

For `COc1cc(Cl)c(OC)cc1Cl`, the outcome was inactive.

Consider `OC(c1ccc(Cl)cc1)(c1ccc(Cl)cc1)C(Cl)(Cl)Cl`, for which the AC50 was 30.6 µM (active).

Turning to `COC(=O)N(C(=O)N1CO[C@@]2(C(=O)OC)Cc3cc(Cl)ccc3C2=N1)c1ccc(OC(F)(F)F)cc1`, the outcome was inactive.

In the case of `CC(C)C1(C)N=C(c2ncccc2C(=O)O)NC1=O` (configuration not stated), the result was inactive.

For the compound `CN/C(=N\[N+](=O)[O-])NCc1cnc(Cl)s1`, the result was inactive.

On to `Cn1c(-c2ccccc2)cc(-c2ccccc2)[n+]1C`, for which the outcome was inactive.

As for `Clc1cccc(C(Cl)(Cl)Cl)n1`, the result was inactive.

`COC(=O)NS(=O)(=O)c1ccc(N)cc1`: the result was inactive.

In the case of `Cc1cnc(C2=NC(C)(C(C)C)C(=O)N2)c(C(=O)O)c1` (configuration not stated), the outcome was inactive.

With `O=C(Nc1ccccc1-c1ccc(Cl)cc1)c1cccnc1Cl`, the result was inactive.
